Measured values published in PubChem BioAssay (EPA / NIEHS).
Where “and” joins values, the source holds several entries; their conditions need not be identical. Equal values may be shown once. Results filed as inconclusive are left out. The source holds several records for some structures; these can differ, active in one and inactive in another. Calls of active or inactive are those of the source. The calls were made as follows, unless noted: active = hit-call score of the fitted dose curve at least 0.9, where 1 is the maximum; inactive = score below 0.9.

What was measured:
[1] = CCTE_Simmons_MITO_basal_resp_rate: CCTE's HepG2 Seahorse XF Respirometric Screening Assay at Basal Respiratory State, Simmons Lab (AID 2284001); details: actives raise or lower the signal
Outline: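 Basal-phase OCR of HepG2 cells on a Seahorse XF96, analysed by bidirectional fit relative to DMSO vehicle; chemicals at 7 concentrations, 125 nM–100 uM final; three biological replicates; fenpyroximate and 2,4-dinitrophenol positive controls.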

[2] = CCTE_Simmons_MITO_max_resp_rate: CCTE's HepG2 Seahorse XF Respirometric Screening Assay at Maximal Respiratory State [uncoupled], Simmons Lab (AID 2284002); details: actives raise or lower the signal
Outline: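 HepG2 oxygen consumption measured on Seahorse XF after FCCP uncoupling, following test compound injection; 7 concentrations from 125 nM to 100 uM final. Readings every 6 min over 72 min, three biological replicates; bidirectional fit versus DMSO.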

[3] = CCTE_Simmons_MITO_inhib_resp_rate: CCTE's HepG2 Seahorse XF Respirometric Screening Assay at Inhibited Respiratory State [full ETC block], Simmons Lab (AID 2284006); details: actives raise or lower the signal
Outline: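 Seahorse respirometry, HepG2, 72 min total, 6-min mix/measure cycles. Cpd 125 nM–100 uM final ×7, n=3 biological. Sequential FCCP, rotenone/antimycin A; inhibited-respiration OCR, bidirectional fit vs DMSO.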

[4] = CCTE_Harrill_HTTr_Viability_MCF7: CCTE's 6-hour Cell Viability Assessment for the High-Throughput Transcriptomics (HTTr) Platform, in MCF-7 cells cultured in DMEM + 10% fetal bovine serum, Harrill Lab (AID 2284010)
Outline: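 Read-out is propidium iodide gain of signal by high-content imaging, reflecting membrane integrity loss. Measurements are taken 6 h after dosing, eight concentrations per chemical, with DMSO serving as baseline for bidirectional curve fitting.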

[5] = CCTE_Harrill_HTTr_Apoptosis_MCF7: CCTE's 6-hour Apoptosis Assessment for the High-Throughput Transcriptomics (HTTr) Platform, in MCF-7 cells cultured in DMEM + 10% fetal bovine serum, Harrill Lab (AID 2284011)
Outline: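 MCF-7 cells in DMEM + 10% FBS exposed 6 h to chemicals over an eight-point dilution series. Caspase-3/7 activation imaged by high-content CellEvent Green staining; fitted bidirectionally versus DMSO.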

[6] = CCTE_Harrill_HTTr_CellCount_MCF7: CCTE's Cell Proliferation Assessment for the High-Throughput Transcriptomics (HTTr) Platform, Harrill Lab (AID 2284012; active = hit-call score of the fitted dose curve at least 0.9, where 1 is the maximum;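 also: cells exposed to compound for six hours; intended direction is loss of nuclei count meaning fewer cells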)
Outline: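 Cell count served as viability reporter: loss of Hoechst-stained nuclei, counted by high content imaging, marks decreased growth or survival. Exposure was 6 h in MCF-7 cells across eight concentrations, with DMSO as baseline.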

[7] = CCTE_Shafer_MEA_acute_spike_number: CCTE's Neural Acute Assay for Total Number of Spikes, Shafer Lab (AID 2284008);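 as to AC50: curve fitted for decrease in spike count so AC50 reflects inhibitors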
Outline: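 Rat primary cortical neurons on 48-well MEA plates, DIV 13 or 15, at 37 C. 40 min baseline then 40 min with compound (0.03-40 uM); spikes detected at 8x rms noise, expressed as percent change from baseline.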

[8] = CCTE_Shafer_MEA_acute_firing_rate_mean: CCTE's Neural Acute Assay for Mean Firing Rate, Shafer Lab (AID 2284009);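 also: analyzed for loss of signal so actives lower firing rate relative to DMSO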
Outline: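 Rat cortical neuron cultures matured to DIV 13 or 15, equilibrated 20 min at 37 C, then recorded 40 min for baseline. Compound (0.03-40 uM) added and a further 40 min recorded; percent change in mean firing rate calculated per well.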

[9] = CCTE_Shafer_MEA_acute_burst_duration_mean: CCTE's Neural Acute Assay for Mean Burst Duration, Shafer Lab (AID 2284014);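 also: hits are decreases in mean burst duration relative to DMSO controls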
Outline: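 Rat cortical cultures, DIV 13/15; 40 min baseline, then 40 min with compound (0.03-40 uM), 37 C. Spikes: 300-5000 Hz band-pass, 8x rms threshold. Read-out: % change in mean single-electrode burst duration, DMSO-referenced, loss direction.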

[10] = CCTE_Shafer_MEA_acute_per_burst_spike_number_mean: CCTE's Neural Acute Assay for Average Number of Spikes Per Burst, Shafer Lab (AID 2284015);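 also: hits are decreases in mean spikes per burst versus baseline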
Outline: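 Primary rat cortical neurons on 48-well MEA plates, treated on DIV 13 or 15 at 0.03-40 uM. Spontaneous activity recorded 40 min before and 40 min after compound at 37 C; percent change in mean spikes per single-electrode burst per well, fitted in the loss direction versus DMSO.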

[11] = CCTE_Shafer_MEA_acute_interburst_interval_mean: CCTE's Neural Acute Assay for Mean Interburst Interval, Shafer Lab (AID 2284016);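 also: percent change of mean interburst interval versus each well's own pre-dose baseline; curves fitted for decrease in interburst interval relative to DMSO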
Outline: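 Primary rat cortical neurons on 16-electrode MEA wells were recorded 40 min at baseline on DIV 13 or 15, then 40 min after compound (0.03-40 uM), at 37 C. Value is percent change in mean interburst interval per well, DMSO as negative control.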

[12] = CCTE_Shafer_MEA_acute_burst_percentage_mean: CCTE's Neural Acute Assay for Percentage of Spikes in a Burst, Shafer Lab (AID 2284017);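 as to AC50: curve fitted for loss of signal so potency reflects decreased burst percentage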
Outline: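 Primary rat cortical neurons on 16-electrode MEA wells; 40 min baseline recorded at DIV 13 or 15, then 40 min after compound (0.03-40 uM) at 37 C. Well-mean fraction of spikes in single-electrode bursts; percent change from baseline, DMSO as negative control.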

[13] = CCTE_Shafer_MEA_acute_burst_percentage_std: CCTE's Neural Acute Assay for Standard Deviation of Burst Percentage, Shafer Lab (AID 2284018);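 also: fitted in the negative direction so actives lower burst percentage SD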
Outline: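 Rat primary cortical neurons on 48-well MEAs, DIV 13 or 15, 37 C. 40-min baseline then 40-min recording with compound (0.03-40 uM); well-level SD of per-electrode burst spike percentage, expressed as percent change from baseline.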

[14] = CCTE_Shafer_MEA_acute_per_network_burst_spike_number_mean: CCTE's Neural Acute Assay for Average Number of Spikes in a Network Burst, Shafer Lab (AID 2284019);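 as to AC50: curve fitted for loss of signal so actives reduce spikes per network burst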
Outline: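 Rat cortical cultures, DIV 13/15; spike threshold 8x rms noise, 300-5000 Hz band-pass, 12.5 kHz sampling; wells need >/= 10 active electrodes. Compound 0.03-40 uM, 40 min, 37 C; % change vs own baseline, DMSO negative control.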

[15] = CCTE_Shafer_MEA_acute_per_network_burst_spike_number_std: CCTE's Neural Acute Assay for Standard Deviation of Number of Spikes in a Network Burst, Shafer Lab (AID 2284020);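 also: fitted for decrease in spike-number SD versus DMSO so actives lower it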
Outline: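 Rat cortical cultures, DIV 13/15, 37 C; 20-min stabilisation, 40-min baseline, compound 0.03-40 uM, 40-min re-record. Spikes detected at 8x rms noise (300-5000 Hz band-pass). Readout: % change from baseline in per-burst spike-number SD.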

[16] = CCTE_Shafer_MEA_acute_per_network_burst_electrodes_number_mean: CCTE's Neural Acute Assay for Mean Number of Electrodes in a Network Burst, Shafer Lab (AID 2284021);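 also: curves fitted for decreases only so hits reduce electrodes per burst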
Outline: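 Rat primary cortical neurons on 48-well MEAs, DIV 13 or 15, were treated at 0.03-40 uM. Spikes were detected at 8x rms noise and recorded at 37 C. The mean electrodes per network burst in a 40 min exposure recording was expressed as percent change from a 40 min baseline.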

[17] = CCTE_Shafer_MEA_acute_network_burst_percentage: CCTE's Neural Acute Assay for Percentage of Network Bursts, Shafer Lab (AID 2284022);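 also: curves fitted for loss so actives lower network burst percentage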
Outline: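 Rat primary cortical neuron networks on 48-well MEA plates, DIV 13 or 15, treated acutely with compound (0.03-40 uM, at least three wells). Percent of spikes within network bursts compared between 40-min recordings before and during exposure at 37 C, expressed as percent change.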

[18] = CCTE_Shafer_MEA_acute_cross_correlation_area: CCTE's Neural Acute Assay for Area of Cross Correlation, Shafer Lab (AID 2284024);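 also: curves fitted for loss of cross-correlation area so actives lower synchrony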
Outline: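 Rat primary cortical neurons on 48-well MEA, DIV 13 or 15; compounds 0.03-40 uM. Baseline and post-exposure 40 min recordings at 37 C; percent change in area under pooled inter-electrode cross-correlation near zero lag, relative to DMSO.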

[19] = target: Estrogen receptor (Homo sapiens) (UniProt P03372); test: CCTE_Deisenroth_AIME_96WELL_LUC_Active: CCTE's 96-well Estrogen Receptor Transactivation Assay with AIME metabolic competence (ERTA luciferase; metabolism positive), Deisenroth Lab (AID 2284023; active = hit-call score of the fitted dose curve at least 0.9, where 1 is the maximum)
Outline: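 Metabolism-positive mode: induced rat hepatic S9 in alginate microspheres conditions test solutions (0.002 - 200 uM, 10 points) for 2 hours. VM7Luc4E2 ER luciferase reporter cells then exposed 24 h; positive-direction fit against 17beta-estradiol, n=4 typical.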

[20] = target: Estrogen receptor (Homo sapiens) (UniProt P03372); test: CCTE_Deisenroth_AIME_96WELL_LUC_Inactive: CCTE's 96-well Estrogen Receptor Transactivation Assay without AIME metabolic competence (ERTA luciferase; metabolism negative), Deisenroth Lab (AID 2284025; active = hit-call score of the fitted dose curve at least 0.9, where 1 is the maximum)
Outline: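 Metabolism-negative arm: chemicals (0.002–200 uM, 10 points) incubated 2 h with alginate-water microspheres, then medium moved onto VM7Luc4E2 cells for 24 h luciferase read-out. Positive direction vs 17beta-estradiol; n≥4 experiments.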

Measured: AC50

Estrogen receptor (Homo sapiens), sequence (P03372 whole entry, looked up): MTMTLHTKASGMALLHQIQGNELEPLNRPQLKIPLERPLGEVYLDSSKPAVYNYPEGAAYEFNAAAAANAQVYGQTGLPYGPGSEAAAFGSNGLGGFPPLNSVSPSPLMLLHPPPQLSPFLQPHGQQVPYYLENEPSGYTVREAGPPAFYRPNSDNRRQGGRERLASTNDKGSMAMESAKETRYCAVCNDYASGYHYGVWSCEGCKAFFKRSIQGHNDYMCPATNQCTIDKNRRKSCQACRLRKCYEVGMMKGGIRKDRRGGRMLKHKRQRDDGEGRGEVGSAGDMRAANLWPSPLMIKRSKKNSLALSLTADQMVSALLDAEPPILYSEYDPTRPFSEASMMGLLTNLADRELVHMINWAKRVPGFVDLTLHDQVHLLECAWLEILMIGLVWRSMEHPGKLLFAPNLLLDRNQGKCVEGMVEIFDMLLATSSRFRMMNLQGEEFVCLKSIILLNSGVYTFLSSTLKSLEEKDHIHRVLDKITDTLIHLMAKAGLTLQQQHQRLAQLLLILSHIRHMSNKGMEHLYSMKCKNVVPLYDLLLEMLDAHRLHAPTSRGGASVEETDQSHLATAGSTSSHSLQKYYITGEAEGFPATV

COc1nc(NC(C)C)nc(NC(C)C)n1
inactive: [2] | [3] | [4]
active: [1] 32.6 µM

N#Cc1cc(Br)c(O)c(Br)c1
active: [1] 9.69 µM
inactive: [2] | [3] | [4] | [5] | [6]

C=CCC1=C(C)C(OC(=O)C2C(C=C(C)C)C2(C)C)CC1=O (centres undefined)
active: [1] 34.7 µM and 46.9 µM | [2] 36.2 µM and 53.5 µM | [3] 26 µM and 42.3 µM | [10] 2.93 µM | [11] 3.88 µM | [12] 6.49 µM and 2.93 µM | [15] 0.727 µM | [17] 7.43 µM and 1.34 µM
inactive: [7] | [8] | [4] | [9] | [10] | [11] | [13] | [14] | [15] | [16] | [18]

CON(C)C(=O)Nc1ccc(Cl)c(Cl)c1
active: [1] 26.8 µM | [12] 8.54 µM | [13] 649 nM
inactive: [2] | [3] | [7] | [8] | [4] | [9] | [10] | [11] | [14] | [15] | [16] | [17] | [18]

Oc1ccccc1-c1ccccc1
active: [19] 68.8 µM | [20] 58.3 µM
inactive: [1] | [2] | [3] | [4] | [5] | [6]

CCc1nn(C)c(C(=O)NCc2ccc(C(C)(C)C)cc2)c1Cl
active: [1] 0.928 µM | [2] 0.496 µM
inactive: [3] | [4]

CCCC1COC(Cn2cncn2)(c2ccc(Cl)cc2Cl)O1 (centres undefined)
active: [1] 18.4 µM | [2] 33.7 µM | [10] 20 µM | [12] 14.6 µM | [14] 9.03 µM | [15] 12.6 µM | [16] 15.2 µM | [17] 20 µM
inactive: [3] | [7] | [8] | [4] | [9] | [11] | [13] | [18]

O=C(O)COc1nc(Cl)c(Cl)cc1Cl
inactive: [1] | [2] | [3] | [4] | [6]

N#CC(CCc1ccc(Cl)cc1)(Cn1cncn1)c1ccccc1 (centres undefined)
inactive: [1] | [2] | [3] | [7] | [8] | [4] | [6] | [9] | [10] | [11] | [12] | [13] | [14] | [15] | [16] | [17] | [18]

CCNc1nc(Cl)nc(NC(C)C)n1
active: [12] 13.9 µM
inactive: [7] | [8] | [4] | [5] | [6] | [9] | [10] | [11] | [13] | [14] | [15] | [16] | [17] | [19] | [18] | [20]

O=C(Nc1ccccc1)Nc1ccnc(Cl)c1
inactive: [3] | [4] | [6]
active: [1] 72.3 µM | [2] 50 µM

OC(c1ccc(Cl)cc1)(c1cncnc1)c1ccccc1Cl (centres undefined)
inactive: [1] | [2] | [3] | [4] | [6] | [13]
active: [7] 792 nM | [8] 803 nM | [9] 5 µM | [10] 5 µM | [11] 3.27 µM | [12] 2.9 µM | [14] 1.62 µM | [15] 2.84 µM | [16] 2.52 µM | [17] 6.61 µM | [18] 761 nM
